Results published in PubChem BioAssay AID1159580 (chemical genetic matrix, 2015).
Values joined by “and” are separate entries in the source; they are usually repeats but may differ in a detail not shown here. Equal entries are not always repeated. The whole screen tested about 5,500 compounds, of which about 2,000 (36%) were called active. Another 18% or so got no clear call; they are omitted. Cut-off read from the data, not from the text of the source: active = normalized growth mostly below about 0.91 (no sharp cut-off); inconclusive = no clear call, values can overlap the other calls; inactive = mostly above about 0.92. The list shows a part of the results.

Assay: chemical genetic growth profiling, strain panel (AID 1159580);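 note: tested at 20 µM; growth read once vehicle control cultures reached saturation at 30 °C; 1 = growth at the plate median or of vehicle wells; lower values mean less growth of the strain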
Details: S. cerevisiae deletion strains, growth OD

Measured: normalized growth

C/C=C/c1ccc2c(c1)OCO2
inactive: locus YAL013W, strain DEP1, hits give low values 1.01 | locus YAL021C, strain ccr4, hits give low values 1.02 | locus YAL026C, strain drs2, hits give low values 1.02 | locus YAL030W, strain snc1, hits give low values 1.02 | locus YBL061C, strain skt5, hits give low values 1.02 | locus YBR009C, strain hhf1, hits give low values 1.02 | locus YBR021W, strain FUR4, hits give low values 1.02 | locus YBR023C, strain chs3, hits give low values 1.02 | locus YBR171W, strain sec66, hits give low values 1.03 | locus YBR229C, strain ROT2, hits give low values 1.01 | locus YBR231C, strain swc5, hits give low values 1.02 | locus YBR279W, strain paf1, hits give low values 1.02 | locus YCL011C, strain gbp2, hits give low values 1.01 | locus YCL016C, strain dcc1, hits give low values 1.02 | locus YCL029C, strain bik1, hits give low values 1.01 | locus YCL061C, strain MRC1, hits give low values 1 | locus YCL069W, strain vba3, hits give low values 1.02 | locus YCR088W, strain abp1, hits give low values 1.02 | locus YDL005C, strain med2, hits give low values 1.02 | locus YDL035C, strain GPR1, hits give low values 1.02 | locus YDL040C, strain nat1, hits give low values 1.02 | locus YDL074C, strain BRE1, hits give low values 1.07 | locus YDL101C, strain DUN1, hits give low values 1.02 | locus YDL134C, strain PPH21, hits give low values 1 | locus YDL185W, strain tfp1, hits give low values 0.998 | locus YDL192W, strain arf1, hits give low values 1.01 | locus YDR001C, strain nth1, hits give low values 1 | locus YDR069C, strain doa4, hits give low values 1.04 | locus YDR101C, strain arx1, hits give low values 1.04 | locus YDR137W, strain rgp1, hits give low values 0.994 | locus YDR150W, strain NUM1, hits give low values 1.01 | locus YDR159W, strain sac3, hits give low values 1.02 | locus YDR162C, strain NBP2, hits give low values 1 | locus YDR195W, strain ref2 0.988 | locus YDR297W, strain sur2, hits give low values 1.02 | locus YDR318W, strain mcm21, hits give low values 0.991 | locus YDR334W, strain swr1, hits give low values 1.02 | locus YDR335W, strain msn5, hits give low values 1.02 | locus YDR388W, hits give low values 1.01 | locus YDR392W, strain spt3, hits give low values 0.912 | locus YDR502C, strain sam2, hits give low values 1.01 | locus YEL003W, strain gim4, hits give low values 1.02 | locus YEL037C, strain rad23, hits give low values 1.01 | locus YEL061C, strain CIN8 (second series), hits give low values 1.01 | locus YEL061C, strain CIN8, hits give low values 1.01 | locus YER015W, strain faa2, hits give low values 1.01 | locus YER016W, strain bim1, hits give low values 1.02 | locus YER110C, hits give low values 1.01 | locus YER111C, strain swi4, hits give low values 1.01 | locus YER155C, strain BEM2 (second series), hits give low values 0.997 | locus YER155C, strain BEM2, hits give low values 1.01 | locus YER167W, strain BCK2, hits give low values 1.01 | locus YFR010W, strain ubp6, hits give low values 1.02 | locus YGL078C, strain dbp3, hits give low values 1.02 | locus YGL086W, strain mad1, hits give low values 1.05 | locus YGL167C, strain pmr1, hits give low values 1.02 | locus YGL173C, strain kem1, hits give low values 1.02 | locus YGL227W, strain vid30, hits give low values 1.02 | locus YGL240W, strain doc1, hits give low values 1.01 | locus YGL248W, strain PDE1, hits give low values 1.02 | locus YGL253W, strain hxk2, hits give low values 1.02 | locus YGR078C, strain PAC10, hits give low values 1.01 | locus YGR135W, strain pre9, hits give low values 1.01 | locus YGR252W, strain gcn5, hits give low values 0.972 | locus YHR013C, strain ard1, hits give low values 1.09 | locus YHR027C, strain rpn1, hits give low values 1.02 | locus YHR030C, strain SLT2, hits give low values 1.01 and 0.978 | locus YHR079C, strain IRE1 (second series), hits give low values 1 | locus YHR079C, strain IRE1, hits give low values 0.98 | locus YHR094C, strain hxt1, hits give low values 0.994 | locus YHR129C, strain ARP1, hits give low values 1.01 | locus YHR142W, strain chs7, hits give low values 1.03 | locus YHR200W, strain rpn10, hits give low values 1.01 | locus YIL066C, strain RNR3, hits give low values 1.02 | locus YIL073C, strain SPO22, hits give low values 1.06 | locus YIL125W, strain kgd1, hits give low values 1.01 | locus YIR030C, strain dcg1, hits give low values 0.998 | locus YJL092W, strain hpr5, hits give low values 1.01 | locus YJL095W, strain BCK1 (second series), hits give low values 1.02 | locus YJL095W, strain BCK1, hits give low values 1.02 and 0.98 | locus YJL115W, strain asf1, hits give low values 1.03 | locus YJL129C, strain trk1, hits give low values 1.03 | locus YJL134W, strain LCB3, hits give low values 1.01 | locus YJL154C, strain vps35, hits give low values 1 | locus YJL164C, strain tpk1, hits give low values 1.01 | locus YJL166W, strain qcr8, hits give low values 1.01 | locus YJL168C, strain set2, hits give low values 1.01 | locus YJL187C, strain SWE1 (second series), hits give low values 1.03 | locus YJL187C, strain SWE1, hits give low values 1.01 | locus YJR043C, strain POL32, hits give low values 1.02 | locus YJR066W, strain TOR1, hits give low values 0.948
